Assay outcomes deposited in PubChem BioAssay by National Center for Advancing Translational Sciences (NCATS).
HT1080-NT tox = qHTS for induction of synthetic lethality in tumor cells producing 2HG: qHTS for the HT-1080-NT fibrosarcoma cell line | HT-1080-NT fibrosarcoma viability, CellTiter-Glo ATP luminescence, 48 h | Potency, µM (highest dose often 46.1 µM), usual class: cytotoxic | hit rate 1.6% among 360,000 | AID 686970, 2013;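 also: NT is the 2HG producing partner of a matched IDH1 knockdown line; nearly all actives have a fitted effect of over 55% in size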
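Viability by CellTiter-Glo luminescence after 48 h compound exposure at 37C of HT-1080-NT cells (750/well, RPMI, 5% FBS). % activity scaled between DMSO wells and medium-only wells, then curve-fitted and categorized by curve class.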
KB-3-1 cytotox = qHTS assay for MDR1-selective chemotherapeutics: Primary screen using the parental adenocarcinoma cell KB-3-1; KB-3-1 viability, CellTiter-Glo ATP luminescence, 72 h; Potency, µM (titrated, usually from 46.1 µM), hits mostly cytotoxic; hit rate 1.4% among 400,000; AID 1347075, 2019; also: nearly all actives have a fitted effect of over 60% in size
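Here the drug-naive KB-3-1 line serves as comparator for MDR sub-line selectivity; cells received compound titrations, 72 h at 37 °C, then CellTiter-Glo readout.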
DT40 TDP1 CPT = qHTS for Inhibitors of human tyrosyl-DNA phosphodiesterase 1 (TDP1): qHTS in cells in presence of CPT; chicken DT40 Tdp1-/-;hTDP1 cells + 20 nM CPT, ATP luminescence, 48 h; Potency, µM (highest dose often 46.2 µM), usual class: inhibitors; hit rate 12% among 420,000; AID 686979, 2013; also: nearly all actives have a fitted effect of over 55% in size
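Chicken DT40 Tdp1-/- cells complemented with human TDP1, 400 cells/well, exposed to compounds plus 20 nM camptothecin for at least 48 h at 37 C; viability read as ATP content by CellTiter-Glo luminescence.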
KB-V1 MDR tox = qHTS assay for MDR1-selective chemotherapeutics: Primary screen using the drug-selected MDR subline cells KB-V1 | KB-V1 MDR cells viability, CellTiter-Glo, 72 h | Potency, µM (doses to about 46.1 µM), usual class: cytotoxic | hit rate 3.4% among 400,000 | AID 1347076, 2019; also: nearly all actives have a fitted effect of over 60% in size
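Following 72 h at 37 degrees C with compound, KB-V1 cell viability was read by CellTiter-Glo luminescence, medium being phenol-red-free DMEM plus 10% FBS; concentration-response parameters came from normalized, curve-fitted qHTS data.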
HT1080 IDH1KD tx = qHTS for induction of synthetic lethality in tumor cells producing 2HG: qHTS for the HT-1080-IDH1KD cell line. AID 686971, 2013. hit rate 2% among 360,000. Potency, µM (titrated, usually from 46.1 µM), most hits filed as cytotoxic. HT-1080 IDH1 knockdown viability, ATP luminescence, 48 h
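Luminescent ATP read-out (CellTiter-Glo, 10 min at room temperature) after 48 h compound exposure at 37 °C gave viability of IDH1-knockdown HT-1080 cells. Activity was normalised to DMSO and cell-free wells, then fitted as concentration-response curves.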
TDP1 cell noCPT = qHTS for Inhibitors of human tyrosyl-DNA phosphodiesterase 1 (TDP1): qHTS in cells in absence of CPT; hit rate 15% among 420,000; Potency, µM (doses to about 46.2 µM), hits mostly inhibitors; AID 686978, 2013; DT40 Tdp1-/- hTDP1 cells, no CPT, ATP luminescence, 48 h; also: nearly all actives have a fitted effect of over 55% in size
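Readout: luminescence from CellTiter-Glo after 30 min in the dark at RT. Cells: DT40 Tdp1-/- with stable hTDP1, 400/well. Exposure: compounds alone, ≥48 hr, 37 °C.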
Large screens that a line does not name were inactive. The list is not random: actives were taken first. Their share in the collection is about 19%. Calls follow the shape of the dose curve; as a rule, active = well fitted curve in the direction sought with a large enough effect; inconclusive = small, poorly fitted or top-dose-only effect, or another doubt; inactive = no such curve, though single readings can be large; an effect the other way counts as inactive or inconclusive.

CCCNC(=O)C1(C)CCCN(C(=O)c2ccccc2OC)C1 (configuration not stated)	none
CC(=O)c1ccc(NC(=O)C2CCCN(S(=O)(=O)c3cn(C)cn3)C2)cc1 (configuration not stated)	none (no result: HT1080-NT tox, KB-3-1 cytotox, KB-V1 MDR tox, HT1080 IDH1KD tx)
COc1ccc(NS(=O)(=O)c2ccc(N3CCCCC3)c(NC(=O)C(C)NC(N)=O)c2)cc1 (configuration not stated)	DT40 TDP1 CPT inconclusive, TDP1 cell noCPT inconclusive (no result: KB-3-1 cytotox, KB-V1 MDR tox)
Cc1ccc(OCC(=O)Nc2cccc(S(=O)(=O)N3CCCCCC3)c2)c([N+](=O)[O-])n1	DT40 TDP1 CPT inconclusive, KB-V1 MDR tox inconclusive, TDP1 cell noCPT 16µM
CCC(=O)c1ccc(N2CCN(C(=O)COc3ccccc3F)CC2)c(F)c1	DT40 TDP1 CPT inconclusive, TDP1 cell noCPT 13µM
Cc1ccccc1CS(=O)(=O)c1nnc([C@H](CC(C)C)NC(=O)OC(C)(C)C)o1	HT1080-NT tox 11µM, KB-3-1 cytotox inconclusive, DT40 TDP1 CPT 2.2µM, HT1080 IDH1KD tx 4µM, TDP1 cell noCPT 2.8µM
O=C(NCC(O)c1ccc([N+](=O)[O-])cc1)C(c1ccccc1)c1ccccc1 (configuration not stated)	DT40 TDP1 CPT inconclusive, TDP1 cell noCPT inconclusive
COC1=C(OC)C(=O)C(C/C=C(\C)CC/C=C(\C)CC/C=C(\C)CC/C=C(\C)CC/C=C(\C)CC/C=C(\C)CC/C=C(\C)CC/C=C(\C)CC/C=C(\C)CCC=C(C)C)=C(C)C1=O	none (no result: HT1080-NT tox, KB-3-1 cytotox, KB-V1 MDR tox, HT1080 IDH1KD tx)
CCC(=O)N1c2ccccc2CC1C(=O)NCCN1CCN(c2cccc(Cl)c2)CC1 (configuration not stated)	DT40 TDP1 CPT 23.1µM, TDP1 cell noCPT inconclusive (no result: HT1080-NT tox, HT1080 IDH1KD tx)
Cn1c(/C=C/c2cccc([N+](=O)[O-])c2)nc2ccccc2c1=O	none
c1ccc2nc(-c3nc4ccccc4[nH]3)ccc2c1	HT1080-NT tox 25.9µM, KB-3-1 cytotox inconclusive, DT40 TDP1 CPT inconclusive, KB-V1 MDR tox inconclusive, HT1080 IDH1KD tx 13µM, TDP1 cell noCPT 5.17µM
COc1ccc2nc(NC(=O)Nc3ccccc3OC)sc2c1	HT1080-NT tox inconclusive, KB-3-1 cytotox 5.2µM, DT40 TDP1 CPT 9.2µM, KB-V1 MDR tox 4.6µM, HT1080 IDH1KD tx inconclusive, TDP1 cell noCPT 5.2µM
CN(C(=O)c1ccc(NC(=O)Cc2ccc(NC(=O)C3CCCN(C(=O)CCc4ccccc4)C3)cc2)cc1)C1CCCC1 (configuration not stated)	KB-3-1 cytotox inconclusive, DT40 TDP1 CPT 23.1µM, TDP1 cell noCPT 20.6µM
CC(=O)N1c2ccccc2CC1C(=O)N1CCN(c2cccc(C)c2C)CC1 (configuration not stated)	DT40 TDP1 CPT 23.1µM, TDP1 cell noCPT 14.6µM (no result: HT1080-NT tox, HT1080 IDH1KD tx)
CC(=O)N1CCN(S(=O)(=O)c2cccc(C(=O)OCC(=O)N(CCC#N)c3ccc(F)cc3)c2)CC1	none
Cc1ccccc1NC(=O)CSc1nc2c(oc3ccccc32)c(=O)n1-c1ccccc1F	DT40 TDP1 CPT inconclusive, TDP1 cell noCPT 23µM (no result: HT1080-NT tox, HT1080 IDH1KD tx)
Cc1ccccc1NS(=O)(=O)c1cc(C(=O)N2CCc3ccccc3C2)ccc1C	KB-V1 MDR tox 7.3µM
CCc1ccccc1NC(=O)CSc1nc2c(oc3ccccc32)c(=O)n1-c1ccccc1F	DT40 TDP1 CPT inconclusive, TDP1 cell noCPT 18µM (no result: HT1080-NT tox, KB-3-1 cytotox, KB-V1 MDR tox, HT1080 IDH1KD tx)
CCc1nc2c(OCc3ccc(F)cc3)cccn2c1N(C)C(=O)C(C)C	TDP1 cell noCPT inconclusive
Cc1ccc(N)c(C(=O)CCCCC(=O)O)c1	none
CSCCC(NC(=O)/C(=C/c1ccco1)NC(=O)c1ccco1)C(=O)O (configuration not stated)	TDP1 cell noCPT inconclusive
